Measurements published in PubChem BioAssay.
Values joined by “and” are separate entries in the source; they are usually repeats but may differ in a detail not shown here. Identical values can stand only once. Unmarked numbers belong to inactive results. Active and inactive are the calls of the source.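 How the source made its calls: active means compounds whose cell count with miR-34 switched on is under 0.7 times the count with it off; inactive means the rest.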 Peptide text beside a SMILES is read from it. * marks the point of attachment. CH2Cl = ClC*

Assay: viability loss with induced miR-34 in A549 – imaging, A549 dox-inducible miR-34, nuclei and caspase counts, primary screen (AID 1347080); further: test concentration not given here
Details: A549 miR-34 inducible, Hoechst nuclei count, 48 h; hits give low values
With `N[C@H]1C[C@@H]1c1ccccc1` the fold change was 0.858. `C=C1[C@@H](C)[C@H]2[C@H](Cc3ccccc3)NC(=O)[C@]23OC(=O)/C=C/[C@H](O)CCC[C@@H](C)C/C=C/[C@H]3[C@@H]1O` gave a fold change of 1.14. Compound `O=C(CCC/C=C\C[C@@H]1[C@@H](/C=C/[C@@H](O)COc2cccc(C(F)(F)F)c2)[C@H](O)C[C@@H]1O)NC(CO)CO` has a fold change of 0.98. Compound `CC1OC(=O)C(C(C)C)NC(=O)C(C(C)C)OC(=O)C(C(C)C)NC(=O)C(C)OC(=O)C(C(C)C)NC(=O)C(C(C)C)OC(=O)C(C(C)C)NC(=O)C(C)OC(=O)C(C(C)C)NC(=O)C(C(C)C)OC(=O)C(C(C)C)NC1=O` (stereo unspecified) has a fold change of 0.784. In the case of `Clc1ccc(C2CC3CCC2N3)cn1` (stereo unspecified), the fold change is reported as 0.945. With `COC(=O)[C@@]1(O)CC2OC1(C)n1c3ccccc3c3c4c(c5c6ccccc6n2c5c31)C(=O)NC4` (stereo partly specified) the fold change was 0.903. Compound `COC[C@H]1OC(=O)c2coc3c2[C@@]1(C)C1=C(C3=O)[C@@H]2CCC(=O)[C@@]2(C)C[C@H]1OC(C)=O` has a fold change of 0.997. Compound `C[C@H](N)C(=O)N[C@@H](C)C(=O)N[C@@H](Cc1ccccc1)C(=O)CCl` (H-Ala-Ala-Phe-CH2Cl) has a fold change of 0.806. In the case of `CCCCC/C=C\C/C=C\C/C=C\C/C=C\CCCC(=O)NCc1ccc(O)c(OC)c1`, the fold change is reported as 0.841 and 1. `C=C(C)[C@H]1O[C@H]2CC[C@@]3(C)[C@@](O)(CC[C@H]4[C@@H]5OC(C)(C)[C@H]6C[C@@H]7C(=C)Cc8c(Cl)cc9[nH]c(c5c9c8[C@@]76O)[C@@]43C)[C@]23O[C@@H]3[C@H]1O` gave a fold change of 1.28. In the case of `CC(C)CC(NP(=O)(O)OC1OC(C)C(O)C(O)C1O)C(=O)NC(Cc1c[nH]c2ccccc12)C(=O)O` (stereo unspecified), the fold change is reported as 0.95. `C[C@]12CCC3c4ccc(OC(=O)N(CCCl)CCCl)cc4CCC3C1CC[C@@H]2O` (stereo partly specified) showed a fold change of 1.19. Compound `N#CC(C#N)=NNc1ccc(OC(F)(F)F)cc1` has a fold change of 1.05. For `CCCCCCC(=O)O[C@H]1CC[C@H]2[C@@H]3C[C@H](O)C4=CC(=O)CC[C@]4(C)[C@H]3CC[C@]12C`, the fold change was 0.966. `CO[C@@H]1C[C@@H](C[C@H]2CC[C@H](C)[C@H]([C@@H](C)C(=O)O)O2)O[C@]2(O[C@](C)([C@H]3CC[C@@](C)([C@@H]4O[C@@H]([C@H]5O[C@@](O)(CO)[C@H](C)C[C@@H]5C)C[C@@H]4C)O3)C[C@H]2C)[C@@H]1C` gave a fold change of 0.993. Work on `C[C@@]1(CO)[C@H](O)CC[C@@]2(C)[C@H]1CC[C@H]1C[C@@H]3C[C@@]12CC[C@]3(O)CO` yielded a fold change of 1.03. In the case of `CCOC(=O)CN1C(=O)CC(C[C@@H](O)C2C[C@@H](C)C[C@H](C)C2=O)CC1=O` (stereo partly specified), the fold change is reported as 1.01.

Same assay, conditions: A549 miR-34 inducible, Hoechst nuclei count, 48 h; hits give low values; cell number ratio, induced over uninduced
With `N[C@H]1C[C@@H]1c1ccccc1` the fold change was 0.985. For `O=C(NCCN1CCC2(CC1)C(=O)NCN2c1ccccc1)c1ccc2ccccc2c1`, the fold change was 0.966. With `CCCCC/C=C\C/C=C\C/C=C\C/C=C\CCCC(=O)Nc1ccc2c(C)cc(=O)oc2c1` the fold change was 0.937. Compound `CCNC(=O)[C@H]1O[C@@H](n2cnc3c(N)ncnc32)[C@@H](O)C1O` (stereo partly specified) has a fold change of 0.967. With `CCCCC/C=C\C/C=C\C/C=C\C/C=C\CCCC(=O)NCCc1c[nH]c2ccc(O)cc12` the fold change was 1. `CCCC[C@@H](C)C(OC(=O)C[C@@H](CC(=O)O)C(=O)O)C(C[C@@H](C)C[C@H](O)CCCC[C@@H](O)C[C@H](O)[C@H](C)N)OC(=O)C[C@@H](CC(=O)O)C(=O)O` (stereo partly specified) showed a fold change of 0.933. For `CCCCC/C=C\C/C=C\C/C=C\C/C=C\CCCC(=O)NOCCO`, the fold change was 0.931. For `CN=C(NS(=O)(=O)c1ccc(Cl)cc1)N1C[C@@H](c2ccccc2)C(c2ccc(Cl)cc2)=N1`, the fold change was 0.663 (active). `CCCCC/C=C\C/C=C\C/C=C\C/C=C\CCCC(=O)Nc1ccc(O)cc1C` gave a fold change of 1.03. `CCCC(=O)N[C@H]1CCOC1=O` showed a fold change of 0.907. Compound `C=C(C)[C@@H]1CCC(C)=C[C@H]1c1c(OC)cc(CCCCC)cc1OC` has a fold change of 0.935. `COC(C/C=C/C=C/CC/C=C\CC(C)/C=C\C(=C/C(=O)O)CC(=O)O)/C(C)=C\C=C(/C)C(=O)O` (stereo unspecified) gave a fold change of 0.975. `CCCCC/C=C\C/C=C\C/C=C\C/C=C\CCCC(=O)NCC(O)CC(=O)O` (stereo unspecified) showed a fold change of 1.07. Compound `C=C1[C@@H](C)[C@H]2[C@H](Cc3ccccc3)NC(=O)C23[C@H](OC(C)=O)/C=C/[C@](C)(O)C(=O)[C@@H](C)C/C=C/[C@H]3[C@@H]1O` (stereo partly specified) has a fold change of 1.3. Compound `CCCCC/C=C\C/C=C\C/C=C\C/C=C\CCCC(=O)NC[C@@H](C)O` has a fold change of 0.961. `Cn1c2cccc(=O)c-2nc2ccccc21` showed a fold change of 1.03. Compound `CO/C1=C\C(C)=C\[C@@H](C)[C@@H](O)[C@@H](C)C/C(C)=C/C=C/[C@H](OC)[C@@H]([C@@H](C)[C@@H](O)[C@H](C)[C@@]2(O)C[C@@H](O)[C@H](C)[C@@H](C(C)C)O2)OC1=O` has a fold change of 1.05. With `CCCCC/C=C\C/C=C\C/C=C\C/C=C\CCCC(=O)NC(CO)CO` the fold change was 0.961. `CCCCC/C=C\C/C=C\C/C=C\C/C=C\CCC(C)C(=O)NCCF` (stereo unspecified) showed a fold change of 1.05. Compound `CCCCCCCC/C=C\CCCCCCCC(=O)Nc1ccccc1` has a fold change of 1.04. In the case of `CCCCC/C=C\C/C=C\C/C=C\C/C=C\CCCC(=O)N[C@@H](C)CO`, the fold change is reported as 1.04. Compound `CCCCC/C=C\C/C=C\C/C=C\C/C=C\CCCC(=O)N[C@H](C)COP(=O)(O)O` has a fold change of 1.03. `CCCCC/C=C\C/C=C\C/C=C\C/C=C\CCCC(=O)Nc1ccc([N+](=O)[O-])cc1` showed a fold change of 1.04. In the case of `COc1ccc(/C=C/C(=O)CC(=O)/C=C/c2ccc(OC)c(OC)c2)cc1OC`, the fold change is reported as 0.864.
